Compound activity as filed in PubChem.
This is a sample that favours compounds with a hit; in the whole collection about 5.7% have one here.
FAS TE block – inhibitors of human fatty acid synthase thioesterase domain; P49327; recombinant FAS-TE, OMFH fluorogenic substrate, fluorescence endpoint; inhibition, % at 15 µM; 360,000 tested, 0.67% active; AID 602261;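 active = compounds whose normalised, plate-corrected inhibition of enzyme fluorescence in the single-dose primary screen is 50% or more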;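 also: 0% = DMSO with enzyme and 100% = substrate without enzyme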
rCAG binder – molecules binding r(CAG) RNA repeats; r(CAG) RNA repeat, TO-PRO-1 dye displacement fluorescence; inhibition, % at 3 µM; 370,000 tested, 1.3% active; AID 651821;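 active = inhibition above the plate cutoff, the mean of all test compounds on that plate plus 3 SD, cut at about 35% in these data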;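 also: 0% = DMSO alone and 100% = 100 µM mitoxantrone as full dye displacement; higher means more dye released from RNA so lower well fluorescence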
MPTP block – blocks calcium-induced mitochondrial swelling | AID 602449 | 360,000 tested, 1.4% active | inhibition, % at 10 µM | isolated mouse mitochondria, Ca2+ swelling absorbance, 30 min;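 active = inhibition of 50% or more, scaled per plate between neutral and stimulator controls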;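 also: 0% = DMSO wells given calcium and 100% = 1 mM EGTA wells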
Myeloid diff MLP – compounds promoting myeloid differentiation | ER-HoxA9 myeloid progenitors, lysozyme-GFP differentiation, flow cytometry | calls only at 10 µM | 360,000 tested, 1% active;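 active = normalized GFP-positive differentiation at or above the plate's own cutoff, the solvent-only control mean plus 3 SD; inconclusive = no clear call, values can overlap the other calls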;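 also: cells exposed to compound for four days before flow analysis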
GRIN3A LBD mod – modulates the human NR3A ligand-binding domain; NR3A LBD differential scanning fluorimetry, Tm shift; 0% = protein alone, 100% = glycine-bound protein; Tm shift relative to glycine control, % at 25 µM; 340,000 tested, 2.5% active; AID 1259313;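 active = melting temperature shift of at least 10% of the positive control shift, at one fixed dose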
MPTP counter – Rhodamine 123 counter-screen of mitochondrial pore hits; shares compounds with MPTP block; isolated mitochondria, membrane potential, Rhodamine 123 fluorescence; inhibition, % at 10 µM; 5,000 tested, 78% active; in the data active = inhibition above about 22%;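 also: 0% = DMSO vehicle and 100% = positive control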
MPTP abs DR – MPTP inhibition, dose response swelling confirmation. shares compounds with MPTP block. isolated mitochondria swelling, absorbance. IC50, µM. 780 tested, 58% active. AID 651561; in the data active = IC50 below about 20 µM
MPTP cs DR – counter-screen for mitochondrial permeability transition pore inhibitors, dose response; shares compounds with MPTP block; IC50, µM; 780 tested, 49% active; isolated mitochondria counterscreen, fluorescence read-out; AID 651564; in the data active = IC50 below about 80 µM
An asterisk follows results filed as active; i = inactive; ? = inconclusive; . = no result shown.

SMILES | FAS TE block | rCAG binder | MPTP block | Myeloid diff MLP | GRIN3A LBD mod | MPTP counter | others
CC(=O)Nc1c2c(nn1-c1ccccc1)CSC2 | -5 | 3 | 0 | i | -1 | .
CC(C)(C)CC(C)(C)NC(=O)Nc1cccc([N+](=O)[O-])c1 | 40 | 4 | 90* | i | -2 | 84*
Cc1cc(OCc2nn[nH]n2)c2c(C)c(CC(=O)O)c(=O)oc2c1 | -6 | 2 | -2 | i | 1 | .
COCCCN1CCN(C2Cc3ccccc3Sc3ccc(Cl)cc32)CC1 (centres undefined) | 18 | -7 | -3 | i | -2 | .
COc1cc(NS(=O)(=O)c2ccc(NC(=O)/C=C/C(=O)O)cc2)nc(OC)n1 | -4 | 6 | -2 | i | 0 | .
Fc1ccc(Nc2c3c(nc4ccccc24)CCC3)cc1 | 3 | 1 | 70* | i | 0 | 84*
COC(=O)[C@]1(CNC(=O)NCCc2ccc(OC)c(OC)c2)CC(=O)N(C)[C@@H]1c1ccccc1 | . | -2 | . | . | . | .
C=CCc1ccccc1OCCSc1nc2ccc([N+](=O)[O-])cc2s1 | 20 | 1 | 84* | i | 0 | 41*
Cc1nc(C(F)(F)F)ccc1C(=O)N1CCC1(C)C(=O)NS(=O)(=O)c1ccc(C#N)cc1 (centres undefined) | -1 | 2 | 0 | i | . | .
CC1CCc2c(nc3sc4c(c3c2N)CCCC4)C1 (centres undefined) | 2 | 12 | 76* | i | -1 | 84*
CCN1CCN(Cc2ccc(NC(=O)Nc3ccc(SC)cc3)cc2)CC1 | -7 | -1 | 52* | i | 0 | -10 | MPTP abs DR=i;MPTP cs DR=>80
COc1ccc(C(CNC(=O)c2ccc(-c3ccccc3)cc2)N(C)C)cc1OC (centres undefined) | 2 | 2 | 80* | . | -2 | -11 | MPTP abs DR=19*;MPTP cs DR=>80
COc1ccc(C(=O)C(=O)N2CCN(C(=O)c3ccccc3C(F)(F)F)CC2)cc1OC | . | -2 | . | . | . | .
CN(C(=O)c1cn(C)c2ccccc12)c1ccc(Oc2cccnc2)cc1 | . | 0 | . | . | . | .
COC(=O)CS(=O)(=O)c1nnc([C@H](Cc2ccccc2)NC(=O)OC(C)(C)C)o1 | 39 | 4 | 98* | i | 0 | 1
Cc1ccc(/C=N/NC(=O)CSc2nc3ccccc3c(=O)n2-c2ccccc2)s1 | -13 | 0 | 8 | i | 4 | .
Cc1ccc(S(=O)(=O)N(C)C)cc1NC(=S)NC(=O)C12CC3CC(CC(C3)C1)C2 | 32 | 4 | 60* | i | 1 | 35*
COc1ccccc1/C=N/NC(=O)c1nnn(-c2nonc2N)c1CN(C)c1ccccc1 | 24 | 7 | 1 | i | 4 | .
Cc1cc(C)c2oc(C(=O)Nc3ccc(S(=O)(=O)N4CCC(C)CC4)cc3)cc(=O)c2c1 | 9 | 0 | 60* | i | 0 | -8 | MPTP abs DR=>100;MPTP cs DR=>80
COC(=O)CSc1ncnc2c1cnn2Cc1ccccc1 | -31 | 5 | -2 | i | 2 | .
Cc1ccc2cc(C#N)c(N3CCCN(S(=O)(=O)c4ccccc4)CC3)nc2c1 | 6 | 5 | 4 | i | -1 | .
O=C(NCCCN1CCc2ccccc2C1)Nc1ccc(Br)cc1 | 1 | -4 | 93* | i | 2 | 103*
CC(C)(C)c1ccc(C(=O)c2c[nH]c(C(=O)NCC3CCCO3)c2)cc1 (centres undefined) | 9 | -11 | 70* | i | -6 | 12 | MPTP abs DR=i;MPTP cs DR=27*
OCCNCc1ccc(OCc2ccc(Cl)cc2Cl)cc1 | -4 | 11 | 94* | . | -2 | -6 | MPTP abs DR=4.2*;MPTP cs DR=>80
O=c1oc2ccc3ccccc3c2cc1-c1nnc(-c2ccccc2)o1 | 8 | 9 | 1 | i | -11 | .
SMILES | FAS TE block | rCAG binder | MPTP block | Myeloid diff MLP | GRIN3A LBD mod | MPTP counter | others
COc1cc(CNCCO)cc(Cl)c1OCc1ccccc1Cl | -2 | -2 | 80* | i | -1 | -12 | MPTP abs DR=5.5*;MPTP cs DR=>80
O=C(Cn1cnc2ccccc2c1=O)N1CCCCC1 | . | 5 | . | . | . | .
CC(C)c1cc(C(=O)Nc2cc(Br)ccc2O)no1 | -8 | 8 | 58* | i | -2 | 62*
Cc1cc(C(=O)Nn2c(-c3ccc(Br)cc3)nc3ccccc3c2=O)ccc1[N+](=O)[O-] | 50 | 22 | 67* | i | 8 | 87*
CCc1ccc(CN(C)C(=O)c2cc(COc3cccc4cnccc34)on2)cc1 | 13 | 0 | 99* | ? | -13 | 103*
CC(C)C[C@H](NC(=O)OC(C)(C)C)c1nnc(SCC(=O)Nc2ccc(Br)cc2)o1 | 20 | -5 | 66* | i | -1 | 70*
Nc1nc2ccc(Cl)cc2cc1C(=O)NCCc1c[nH]c2ccccc12 | 26 | . | 84* | i | . | 91*
Cc1ccc(S(=O)(=O)N[C@H](C(=O)OCC(=O)NC(=O)Nc2ccc3c(c2)OCCO3)C(C)C)cc1 | -2 | -3 | 3 | i | -5 | .
O=C(NCc1ccccc1)C(c1ccccc1)n1c(-c2ccccn2)nc2ccccc21 (centres undefined) | . | 5 | 0 | i | . | .
COC(=O)CSc1nc(N2CCCCC2)c2c(c1C#N)CCCC2 | 21 | 1 | -1 | i | 2 | .
CC(C)c1ccc(NC2CCCN(C(=O)CSc3nncn3C)C2)cc1 (centres undefined) | -1 | -5 | 2 | i | -1 | .
COC(=O)C1=C(C)N(C)C(=NCc2ccc(C(F)(F)F)cc2)NC1c1cccc(F)c1 (centres undefined) | . | 7 | . | . | . | .
Cc1nc(N2CCc3ccccc3C2)[nH]c(=O)c1Cc1ccccc1 | -2 | 5 | 3 | i | 1 | .
CC1=NN(c2ccccc2)C(=O)/C1=C/c1c(O)n(-c2ccc(F)cc2)[nH]c1=O | 1 | 91* | 61* | i | 11* | 13
COC(=O)c1cc(-c2c(C)noc2C)c(=O)n2c1CCC2 | . | 1 | . | . | . | .
Cn1c(NCc2c(O)ccc3ccccc23)nc2ccccc21 | 23 | 11 | 51* | i | 14* | 45*
N#C/C(=C(/O)c1ccccc1F)c1nc2cc(C(F)(F)F)ccc2s1 | 6 | 27 | 96* | i | 9 | 92*
COc1ccc(NC(=O)NC23CC4(C)CC(C)(CC(C)(C4)C2)C3)cc1OC | 12 | 8 | 76* | i | 0 | 51*
O=c1c2c(-c3ccccc3)csc2nc2c3ccccc3c(NCCN3CCOCC3)nn12 | 9 | 7 | 58* | . | -15 | -17
Clc1ccc(COc2cccc(CNCc3ccncc3)c2)cc1 | 1 | -6 | 68* | i | -2 | 85*
